Screening data as filed in PubChem.
Gli-Sufu antag = antagonists of Gli-Sufu signaling | 0.74% of 340,000 active | Sufu-KO-LIGHT fibroblasts, Gli luciferase reporter luminescence | inhibition, % at 5 µM;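 active means inhibition above about 55%, limit read from the data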
FXN GAA850 act = frataxin GAA850 promoter activation. activation, % at 6 µM. HEK293 lucGAA850 FXN promoter luciferase reporter, 24 h; percent of 10 µM SAHA response. 0.56% of 360,000 active. AID 540364;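 active means activation above the average of all compounds screened plus 3 SD, cutoff fixed separately per campaign, cut at about 7.5% in these data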
GalR3 antag = blocks the human galanin receptor 3. O60755. HEK293 GalR3-CNG cAMP membrane potential fluorescence; galR3 body fused to GalR1 C-terminus. inhibition, % at 3 µM. 0.44% of 360,000 active. AID 651719;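 active means inhibition above the screen-wide average plus 3 SD, cut at about 13% in these data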;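 further: forskolin and galanin both at EC90 stimulate the cells; cAMP rise reported by CNG channel membrane potential dye signal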
Target sequence (O60755 1-299 limits assumed): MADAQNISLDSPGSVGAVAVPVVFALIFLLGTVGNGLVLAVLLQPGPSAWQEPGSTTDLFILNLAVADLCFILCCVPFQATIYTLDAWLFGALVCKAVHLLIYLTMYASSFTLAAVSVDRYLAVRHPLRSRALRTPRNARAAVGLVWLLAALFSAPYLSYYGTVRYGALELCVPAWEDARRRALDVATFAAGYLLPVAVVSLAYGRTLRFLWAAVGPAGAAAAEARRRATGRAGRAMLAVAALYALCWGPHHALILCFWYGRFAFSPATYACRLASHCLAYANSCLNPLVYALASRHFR
NR2F2 inh = blocks human COUP-TFII nuclear receptor; P24468; HEK293T NGFI-A luciferase reporter, luminescence; inhibition, % at 8.6 µM; 0.7% of 370,000 active; AID 686940;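 active means inhibition above a per-plate cutoff, mean inhibition of test wells between control levels plus 3 SD, cut at about 38% in these data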;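 further: cells cotransfected with COUP-TFII expression vector driving the NGFI-A reporter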
H9c2 protect = protects H9c2 cardiomyocytes from peroxide injury | H2O2 injury protection, ATPLite, 2 h | protection from H2O2 cell death, % at 20 µM | 0.63% of 360,000 active | AID 588492;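 active means compounds giving at least 50% protection of heart cells from peroxide-induced death in the single-dose screen, raw or plate-pattern-corrected value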
SMARCA2 activ = activators of SMARCA2 function; MG213 cells, MMTV-luciferase reporter, dexamethasone, overnight; activation, % at 9.1 µM; 1% of 370,000 active; AID 652017; in the data active means activation above about 7.8%
GAA30 counter = GAA30 FXN promoter activation counter-screen; activation, % at 6 µM; shares compounds with FXN GAA850 act; AID 588350; 66% of 1,900 active; HEK293 lucGAA30 FXN promoter luciferase, 24 h; DMSO = 0%, 5 µM ipriflavone = 100%;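 active means mean activation above the mean of solvent-only control wells plus 3 SD, cut at about 22% in these data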;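 further: counterscreen of GAA850 promoter hits where activity marks nonselective or luminescence artifacts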
FXN GAA850 conf = GAA850 FXN promoter activation confirmation | shares compounds with FXN GAA850 act | HEK293 lucGAA850 FXN promoter luciferase reporter, 24 h; 100% = activation by SAHA | activation, % at 6 µM | 86% of 1,900 active;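 active means mean activation above a set limit taken from the primary screen, cut at about 8% in these data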
Hits are given with their value; n = inactive; x = no result shown. Only some compounds are listed: those with a hit (about 3.4% of all), similar ones and a draw of the others.

SMILES | Gli-Sufu antag | FXN GAA850 act | GalR3 antag | NR2F2 inh | H9c2 protect | SMARCA2 activ | GAA30 counter | FXN GAA850 conf
COc1ccc2c(c1)Cc1sc(NC(C)=O)nc1-2 | n | 8.2 | n | n | n | n | 111 | 32
CCC(Sc1nc(C)cc(C)n1)C(=O)Nc1nccs1 (stereo not drawn) | n | n | n | n | n | n | x | x
CC/C(=C\C1CCCCC1)C(NP(=O)(c1ccccc1)c1ccccc1)c1ccccc1 (stereo not drawn) | n | 13.2 | n | n | n | n | 29.7 | 18.6
COc1cc2ccccc2cc1C(=O)NC1CCCC1 | n | n | n | n | n | n | x | x
COc1ccccc1/C=C/C1C(C(=O)OCC(C)C)=C(C)N=C2SCCC(=O)N21 (stereo not drawn) | n | n | n | n | n | n | x | x
O=C(Nc1ccccc1C(F)(F)F)OCCN1C(=O)CCC12CCC(c1ccccc1)CC2 (stereo not drawn) | x | x | x | n | x | n | x | x
CC1(C)CC(=O)C/C(=N/NC(=O)c2ccc(-c3ccccc3)cc2)C1 | n | n | n | n | n | n | x | x
COC(=O)[C@]12C[C@H](CC(=O)N3CCN(C(=O)C4CC4)CC3)C(=O)N(CCC3=CCCCC3)C1=C[C@H](C1CCCC1)O[C@@H]2C | x | x | x | n | x | n | x | x
CCN1CCN(c2ccc(S(=O)(=O)N3CCOCC3)cc2NC(=O)CC(NC(C)=O)c2ccccc2)CC1 (stereo not drawn) | n | n | n | n | n | n | x | x
CCN(CC(=O)Nc1c(F)cccc1F)C(=O)c1cccc(S(=O)(=O)N2CCCCCC2)c1 | n | n | n | n | n | n | x | x
COc1ccc([C@H]2OC(=O)C[C@@H]2C(=O)N2CCN(c3ccccc3Cl)CC2)cc1OC | x | x | x | n | x | n | x | x
CCOC(=O)c1cc(-c2ccc(OC)cc2)n(CCC(=O)NCCN2CCC(C)CC2)c1C | n | 17 | n | n | n | n | 26 | 15
O=C(c1cc2nc(-c3ccco3)cc(C(F)(F)F)n2n1)N1CCN(Cc2ccccc2)CC1 | n | n | n | n | n | n | x | x
Nc1nc(SCc2ccccc2)c2ncn(C3OC(CO)C(O)C3O)c2n1 (stereo not drawn) | n | n | n | n | n | n | x | x
CCOC(=O)N1CCN(C(=O)CSc2ccc(-c3ccc(OC)c(OC)c3)nn2)CC1 | n | n | n | n | n | n | x | x
COc1cc(/C=N/Nc2ncnc3sc4c(c23)CCC4)ccc1O | n | 20 | n | n | n | n | 67 | 20
O=C(CSc1ccc2ccccc2c1)NCCc1ccc(O)c(O)c1 | n | 13 | n | n | 80 | n | 43 | 13
N#C/C(=C/c1ccc(N2CCCCC2)o1)c1cccc(F)c1 | n | 14.6 | n | n | n | n | 106.4 | 41.4
CCN(CC)c1ccc(C(=O)N/N=C(\C)c2ccc(OC)c(OC)c2)cc1 | n | n | n | n | n | n | x | x
CC(C)(C)n1nc(-c2ccc(F)cc2)c2c(N)ncnc21 | n | 12 | n | n | n | n | 54 | 12
COc1ccc(OC)c(C(=O)c2coc3ccc(O)cc23)c1 | n | n | n | n | n | n | x | x
CC(C)C[C@@H]1COc2cc(NCCO)ccc2S(=O)(=O)N1 | x | x | n | n | x | n | x | x
COC(=O)[C@]1(C)CN(C(=O)OC(C)(C)C)C2=C1C(=O)C[C@@](C)(C(=O)OC(C)(C)C)C2 | x | x | x | n | x | n | x | x
CC1CC(=O)c2cnc(Nc3ccccc3)nc2C1 (stereo not drawn) | n | n | n | n | n | n | x | x
c1cncc(-c2nn3c(Cn4nnc5ccccc54)nnc3s2)c1 | n | 16.4 | n | n | n | n | n | n
SMILES | Gli-Sufu antag | FXN GAA850 act | GalR3 antag | NR2F2 inh | H9c2 protect | SMARCA2 activ | GAA30 counter | FXN GAA850 conf
N#CCSc1ccc2nc(-c3ccccc3)cn2n1 | n | 7.7 | n | n | n | n | 119.2 | 30.9
CN(c1ccc(C(=O)NCCSC(C)(C)C)cc1)S(C)(=O)=O | n | 8.1 | n | n | n | n | 104.0 | 30.2
CCC(C)(C)NC(=S)Nc1ccc(-c2nc3ccc(C)cc3s2)cc1 | n | n | n | n | n | n | x | x
Cc1ccc2nc(-c3ccc(NC(=O)COC(=O)c4cncc(Br)c4)cc3)sc2c1 | n | 8.4 | n | n | n | n | 107 | 29
COc1ccc(CCNC(=O)C2CCN(S(=O)(=O)c3cccc4nsnc34)CC2)cc1OC | n | n | n | n | n | n | x | x
C=C1CCN([C@H](C(=O)Nc2ccc(OC)cc2)C(C)C)S(=O)(=O)c2ccccc21 | n | 9.5 | n | n | n | n | n | 11.7
Oc1ccc(-c2csc(-c3c[nH]c4ccccc34)n2)c(O)c1 | n | 8.1 | n | n | n | n | 88 | 41
COc1ccc(C(=O)C2CCN(C(=O)Nc3ccccc3C)CC2)cc1 | n | n | n | n | n | n | x | x
CCOC(=O)[C@]12CCCC=C1N(Cc1ccco1)C(=O)[C@H](CC(=O)NCC13CC4CC(CC(C4)C1)C3)C2 | x | x | n | n | x | n | x | x
CC(/C=N/NC(=O)c1sc(N)nc1C)=C\c1ccccc1 | n | 8.1 | n | n | n | n | 116 | 41
CN(C)S(=O)(=O)c1cccc(C(=O)NCC(=O)NC2CCN(Cc3ccccc3)CC2)c1 | n | n | n | n | n | n | x | x
Cc1cc(-c2cc(C(=O)NCc3ccccc3)on2)nc(S(C)(=O)=O)n1 | n | 9.7 | n | n | n | n | 50 | 26
O=C(Nc1ccc(Cl)c(S(=O)(=O)N2CCCCC2)c1)c1ccncc1 | n | n | n | n | n | n | x | x
Cc1cc(C(=O)COC(=O)c2nccnc2N)c(C)n1C | n | 9.1 | n | n | n | n | 104.0 | 31.7
CCOc1ccc2[nH]c3c(N4CCc5ccccc5C4)ncnc3c2c1 | n | n | n | n | n | n | x | x
Cn1cc(CN2CCCC(CNC(=O)c3ccc4c(c3)OCO4)C2)c2ccccc21 (stereo not drawn) | n | 11 | n | n | n | n | n | 13
CCN(CC)S(=O)(=O)c1ccc(C(=O)OCCN2C(=O)c3cccc4c(N5CCOCC5)ccc(c34)C2=O)cc1 | n | 8.5 | n | n | n | n | n | n
Clc1ccc(N=C2SCC3CCCCN23)cc1 (stereo not drawn) | n | 8.2 | n | n | n | n | 98.5 | 41.8
O=C(Nc1ccc2c(c1)OCCO2)c1ccc(Br)c(S(=O)(=O)N2CCOCC2)c1 | n | n | n | n | n | n | x | x
CC(C)(C)OC(=O)NCCc1nnc(SCC(=O)Nc2cccc(Cl)c2)o1 | n | n | n | n | n | n | x | x
CS/C(N)=N/N=C/c1cc(C)ccc1O | n | 8.6 | n | n | n | n | 122.2 | 37.9
